Measurements reported in PubChem BioAssay (NCATS).
Results filed as inconclusive are left out. The source made the active and inactive calls. Calls come from the whole dose curve; as a rule, active = well fitted inhibition curve with a large enough effect; inconclusive = small, poorly fitted or top-dose-only effect; inactive = no such curve, though single readings can be large or run the other way.

Assay: Primary qHTS for small molecule stabilizers of the endoplasmic reticulum resident proteome: Secreted ER Calcium Modulated Protein (SERCaMP) assay (AID 1508630)
Conditions: SH-SY5Y GLuc-SERCaMP (Gaussia luciferase released on ER calcium loss) secretion, thapsigargin, luminescence; series mostly up to 38.4 µM
Excerpt: Assay Provider: Brandon K. Harvey Ph.D.
National Institute on Drug Abuse, National Institutes of Health, Baltimore, MD
Endoplasmic reticulum (ER) dysregulation is associated with human pathologies including neurodegenerative, cardiovascular, muscular, and diabetic conditions. Maintenance of ER calcium is critical for functions of the ER and its depletion can lead to loss of ER resident proteins, in a process termed exodosis. Therapeutic compounds capable of attenuating the redistribution of ER proteins under pathological conditions may slow or stop disease progression. To identify such compounds, we performed a quantitative high-throughput screen (qHTS) using the SERCaMP assay, which monitors secretion of ER resident proteins triggered by calcium depletion.
SERCaMP was initially developed as a reporter of ER calcium homeostasis using a Gaussia luciferase with a modified signal peptide and carboxy-terminus (GLuc-SERCaMP), modifications that confer secretion of the reporter in response to ER calcium depletion (Henderson et al., 2014). The assay was used to screen 9,501 compounds, including a collection of drugs approved by the FDA (US), EMA (EU), NHI (Japan), and HC (Canada) regulatory agencies (Huang et al., 2011). Since the SERCaMP reporter reflects the exodosis phenomenon (Trychta et al., 2018a), compounds identified in the screen have the potential to prevent exodosis by different mechanisms such as stabilizing ER calcium or augmenting ERS retrieval.
1. Henderson, M.J., Wires, E.S., Trychta, K.A., Richie, C.T., and Harvey, B.K. (2014). SERCaMP: a carboxy-terminal protein modification that enables monitoring of ER calcium homeostasis. Mol Biol Cell 25, 2828-2839.
2. Huang, R., Southall, N., Wang, Y., Yasgar, A., Shinn, P., Jadhav, A., Nguyen, D.T., and Austin, C.P. (2011). The NCGC pharmaceutical collection: a comprehensive resource of clinically approved drugs enabling repurposing and chemical genomics. Sci Transl Med 3, 80ps16.
3. Trychta, K.A., Back, S., Henderson, M.J., and Harvey, B.K. (2018a). KDEL Receptors Are Differentially Regulated to Maintain the ER Proteome under Calcium Deficiency. Cell Rep 25, 1829-1840 e1826.
SEQUENCE No. (1, 2, 3, etc.); […] (e.g., Cells, Incubation, Reagent, etc.); VALUE and DESCRIPTION.
1; Reagent; 5 uL; 1000 SH-SY5Y cells per wells
3; Compound; 23 nL; Control inhibitor / compound library
5; Reagent; 100 nM; Thapsigargin
7; Reagent; 1 uL; 0.5x coelenterazine
8; Detection; Luminescence; ViewLux imaging system
NOTES (numbers refer to sequence above)
1; SH-SY5Y human neuroblastoma cells stably expressing GLuc-SERCaMP (SH-SY5Y-GLuc-ASARTDL) cells were seeded in 1,536 well white tissue culture treated plates (Corning, Cat# 7464) in DMEM-high glucose-sodium pyruvate (ThermoFisher Scientific, Cat #10569) supplemented with 10% bovine growth serum (Hyclone), 10 U/ml penicillin (Gibco), 10 ug/ml streptomycin (Gibco), and 20 mM HEPES.
2; Assay plates were incubated for 5 hour at 37C in a humidified incubator containing 5% CO2.
3; qHTS libraries (23 nl, final concentrations of 1.53 uM, 7.67 uM, 38.3 uM) or controls (neutral control: DMSO, positive control: dantrolene) were added using a Kalypsis pin-tool Robotic System equipped with 1536 pinheads.
4; Cells were then incubated for 16 hours at 37C, 5% CO2.
5; Thapsigargin was added at 100 nM to deplete ER calcium stores.
6; Cells were incubated for 4 hour (37 °C, 5% CO2)
7; Gaussia luciferase in the medium was measured by adding 1 ul of 0.5x coelenterazine (final concentration 0.07x) prepared in Gaussia Luciferase Glow Assay Buffer (Pierce), without addition of the Cell Lysis Buffer Reagent.
8; Luminescence was measured using a ViewLux […] CCD imaging system (Perkin Elmer) equipped with clear filters. […] The same controls were also used for the calculation of the Z' factor, a measure of assay quality control, as previously described (Zhang et al., 1999). […]

outcome, inactive:
CCNc1ncc2nc(-c3cn(C)c4ccccc34)c(=O)n(CCC#N)c2n1, COc1ccc(C(=O)N2CCC[C@@]3(CCN(Cc4ccccc4OC)C3)C2)cc1, COc1ccccc1-c1cc(N(C)Cc2ccco2)ncn1, O=c1c(-c2cccc(Cl)c2)nc2cncnc2n1Cc1ccccc1Cl, N#Cc1ccc(CN2CCC3(CC2)CCN(C(=O)c2ccco2)CC3)cc1, CS(=O)(=O)Nc1cccc(-c2ccc3ncnc(NCc4cccnc4)c3c2)c1, Cc1nc2cnc(Oc3ccccc3)nc2n(C2CC2)c1=O, CS(=O)(=O)N1CCC2(CC1)CN(c1ncccn1)C2, Cc1noc(C)c1C(=O)N1CCC[C@@]2(CCN(Cc3nccs3)C2)C1, Cc1ccccc1-c1cc(N(C)Cc2ccco2)ncn1, O=C(Nc1cccc(F)c1)N1CC[C@@]2(CCCN(C(=O)c3csnn3)C2)C1, COc1cccc(-c2cc(NCc3ccccc3)ncn2)c1, O=C(c1cccc(F)c1)N1CCC2(CCCN(c3ccccn3)C2)CC1, O=C(c1cccc(F)c1)N1CCC[C@@]2(CCN(Cc3ccccc3)C2)C1, COc1ccc2[nH]cc(CCNc3nc(-c4ccc(C(=O)N(C)C)cc4)nc4ccccc34)c2c1, N#Cc1cccc(-c2nc(NCc3cccs3)c3ccccc3n2)c1, O=C(c1cccc(F)c1)N1CCC2(CC1)CCN(c1ccc(-c3ccccc3)cc1)CC2, O=c1c(-c2cccs2)nc2cnc(N3CCNCC3)nc2n1Cc1cccs1, CC(=O)N1CCC2(CC1)CCN(c1ncccn1)CC2, N#Cc1cccc(NC(=O)N2CC[C@@]3(CCCN(C(=O)c4cccc(F)c4)C3)C2)c1, Cc1cnc(CNc2cc(-c3ccccc3Cl)ncn2)cn1, Cc1cnc(CNc2cc(-c3ccc4c(c3)OCO4)ncn2)cn1, COc1ccc(C(=O)N2CCC3(CCCN(Cc4ccc(C#N)cc4)C3)CC2)cc1, COc1ccc2[nH]cc(CCNc3nc(-c4cccc(NS(C)(=O)=O)c4)nc4ccccc34)c2c1, COCCn1c(=O)c(-c2ccccc2)nc2cncnc21, COc1ccc(CNc2ccnc(-c3ccoc3)n2)c(OC)c1, COc1ccc(-n2c(=O)c(-c3cccc(F)c3)nc3cncnc32)cc1, Cc1noc(C)c1-c1ccc2ncnc(Nc3ccccc3)c2c1, COc1ccc(C(=O)N2CCC[C@@]3(CCN(c4ccncc4)C3)C2)cc1, O=C(c1ccco1)N1CCC2(CCCN(c3ccccn3)C2)CC1, Cc1noc(C)c1C(=O)N1CCC2(CC1)CCN(c1ccccn1)CC2, O=C(Oc1ccccc1)N1CCC2(CCCN(c3cccc(-c4ccccc4)c3)C2)CC1, COc1cccc(Nc2ncc3ncc(=O)n(Cc4cccs4)c3n2)c1, COc1ccccc1-c1cc(Nc2ccc(F)cc2)ncn1, COc1ccccc1CN1CCCC2(CCN(C(=O)c3cc(C(F)(F)F)cc(C(F)(F)F)c3)CC2)C1, CNc1ccnc(-c2ccccc2C)n1, COCCn1c(=O)c(C)nc2cncnc21, COC(=O)N1CCC2(CCCN(c3ncccn3)C2)CC1, CN(C)c1ncc2nc(-c3ccc(Cl)cc3)c(=O)n(Cc3cccs3)c2n1, Fc1ccc(Nc2ncnc3ccc(-c4ccoc4)cc23)cc1
